SARS PLP yeast: SARS-CoV PLP inhibition in yeast | Potency, µM (top dose mostly 32.9 µM), for inactives: top-dose activity, positive = growth rescue, hits mostly activators | 0.19% of 330,000 active | S. cerevisiae expressing SARS-CoV PLpro, growth rescue | AID 485353; calls by dose curve; also: potency is read from the fitted curve at half-maximal effect; 0% is about no effect; nearly all actives have a fitted effect of over 55% in size
FMDV antiviral: foot and mouth disease virus antiviral activity | FMDV antiviral cell-based qHTS | Potency, µM (titrated, usually from 57.9 µM), inactives show top-dose activity change, negative = inhibition, usual class: inhibitors | 1.2% of 410,000 active; calls by dose curve; tested in HEK293T cells; also: read-out not given here; potency is read from the fitted curve at half-maximal effect; % is scaled to controls: 0 for no effect and ±100 for the full control effect; nearly all actives have a fitted effect of over 45% in size
HCMV antiviral: inhibitors of human cytomegalovirus | HFF cells, HCMV-luciferase reporter, 72 h; hits give low values | AID 1259415 | activity change, negative = inhibition, % at 57.5 µM | 4.5% of 410,000 active; in the data active = activity change below about -60%; inconclusive = no clear call, values can overlap the other calls; inactive = above about -39%; also: % is scaled to controls: 0 for no effect and ±100 for the full control effect
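Inhibition of viral replication was scored as loss of reporter luminescence in HFFs infected with HCMV-luciferase (MOI 1 PFU/cell) for 72 h; compounds tested at 2 doses, normalized to buffer and Salinomycin controls.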
MARV entry inh: Marburg virus entry inhibition; Marburg virus pseudotyped entry inhibition, cell reporter; Potency, µM (series often up to 37.8 µM), without a hit: top-dose activity change, negative = inhibition, hits mostly inhibitors; 1.8% of 300,000 active; calls by dose curve; tested in HEK293 cells; also: potency is read from the fitted curve at half-maximal effect; % is scaled to controls: 0 for no effect and ±100 for the full control effect
LASV entry inh: Lassa virus entry inhibition; Lassa virus pseudotype entry inhibition, cell reporter; Potency, µM (titrated, usually from 37.9 µM), for the others: at the highest dose activity change, negative = inhibition, hits mostly inhibitors; 1.2% of 300,000 active; calls by dose curve; tested in HEK293 cells; also: potency is read from the fitted curve at half-maximal effect; % is scaled to controls: 0 for no effect and ±100 for the full control effect; nearly all actives have a fitted effect of over 50% in size
HCV inh: HCV inhibition. Huh7.5.1 HCVcc-Cre infection, luciferase reporter, 44 h. Potency, µM (highest dose often 41.8 µM), without a hit: at the top dose activity change, negative = inhibition, usual class: inhibitors. 3.4% of 340,000 active; active = well fitted inhibition curve with a large enough effect; inconclusive = small, poorly fitted or top-dose-only effect, or another doubt; inactive = no such curve, though single readings can be large or run the other way; also: potency is read from the fitted curve at half-maximal effect; % is scaled to controls: 0 for no effect and ±100 for the full control effect
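Cells seeded at 1,000/well and cultured 4 h, then compounds added followed by HCVcc-Cre virus (~0.5 moi). After 44 h further culture, luciferase substrate was added, plates held 15 min at room temperature, and luminescence read for 15 sec.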
An asterisk follows results filed as active; ? = inconclusive; . = no result shown; ! = a repeat was not active; [ ] = dose if it differs, or a comment. In the library only some 8% were active in any assay of this set; here they are far more common.

SMILES	SARS PLP yeast	FMDV antiviral	HCMV antiviral	MARV entry inh	LASV entry inh	HCV inh
COc1ccc(C2=NOC(Cn3c(Cc4ccc(Cl)cc4)nc4c3c(=O)n(C)c(=O)n4C)C2)cc1 (stereo unspecified)	-1%	-20%	-9	-8%	-2%	1.4µM*
CC(=O)Nc1ccc(NC(=O)c2oc3ccc4c(c3c2C)C(=O)CC(C)(C)O4)cc1	.	21%	24	.	-13%[46.1 µM]	.
COc1cccc(C(=O)NCCSc2c(C)[nH]c3ccccc23)c1OC	-2%	?	-32	.	.	13µM*
CCOc1ccc(-n2c(SCC(=O)N3CCCc4ccccc43)nc3c([nH]c4ccccc43)c2=O)cc1	.	-18%	10	.	-15%[46.1 µM]	.
Cn1cc(S(=O)(=O)c2ccccc2)c(=O)c2cc(F)c(N3CCCCCC3)cc21	.	-24%	-23	.	-8%[46.1 µM]	.
COc1ccc(C2C(Oc3ccccc3)C(=O)N2c2ccc(C)c(C)c2)cc1OC (stereo unspecified)	.	-5%	-4	?	?	11µM*
CCCCCc1ccc(-c2cn(Cc3ccc(C(=O)c4ccccc4)cc3)nn2)cc1	1%	0%	15	.	.	14%
O=C1OC(N2C(=O)CC[C@H]2C(=O)Nc2ccc(Br)cc2F)c2ccccc21 (stereo partly specified)	2%	-23%	0	.	.	4%
Cc1sc2ncnc(Sc3ccccc3C(=O)Nc3ccc(Br)cc3)c2c1C	-39%	9%	-27	-18%	-19%	5.6µM*
CN1C(=O)C(=Cc2cccnc2)C(=O)N(C)C1=O	1%	0%	35	15%	23%	20%
OC[C@@H]1CN(Cc2ccc(-c3ccccc3)cc2)C[C@H](n2cnc3c(Nc4ccccc4)ncnc32)O1	.	32µM*	-65*	.	.	.
Cc1ccc(N2CCN(S(=O)(=O)c3nnc(NC(=O)c4ccco4)s3)CC2)cc1	-10%	-20%	7	.	.	16%
O=C(COc1ccc(Nc2ccccc2)cc1)Nc1ccncc1	-11%	?	-31	-6%[46.1 µM]	?	?
CCCCNC(=O)C1C(c2ccc(C(F)(F)F)cc2)=Nc2ccccc2N1C(=O)C1CCN(C(C)=O)CC1 (stereo unspecified)	.	-2%	4	.	.	.
CCCc1cc(=O)[nH]c(Nc2ccc(C)c(O)c2)n1	.	0%	2	2%[46.1 µM]	4%[46.1 µM]	.
CCCCc1ccc(NC(=S)N2CCCC(C)C2)cc1 (stereo unspecified)	0%	44%	-67*	?	11%	-20%
CN1c2ccccc2N(C)C1(C)c1ccccc1	-24%	0%	-93*	?	?	-5%
N#Cc1ccccc1NC(=O)CSc1nc(-c2ccccc2)cc(C(F)(F)F)c1C#N	.	-18%	-23	.	-7%[46.1 µM]	.
COc1ccccc1N1CCN(C(=O)c2cnn(-c3ccc(C)c(C)c3)c2C2CCN(C(=O)OC(C)(C)C)CC2)CC1	.	-26%	0	.	?	.
CCc1cccc2c(C(=O)C(NCCCOC)c3ccccc3)c[nH]c12 (stereo unspecified)	-11%	-9%	8	13µM*	?	11µM*
COc1ccc(CN2CCN(Cc3ccc4ccccc4c3)CC2)cc1OC	3%	?	-65*	?	?	?
C=CC[n+]1c(-c2ccc(OC)c(OC)c2)csc1NNC(=O)Nc1ccccc1	-2%	.	?	?	10µM*	4µM*
N#Cc1cccc(NC(=O)C2CCN(S(=O)(=O)c3ccc4c(c3)CCCN4C(=O)C3CCC3)CC2)c1	.	?	-38	.	?	.
Cc1cnc(NC(=O)C2COc3ccccc3O2)s1 (stereo unspecified)	0%	-64%	?	7.9µM*	?	1%
O=C(Nc1ccnn1C1CCN(Cc2ccc(OC(F)F)cc2)CC1)C1CCCC1	.	-25%	-23	?	?	22µM*
SMILES	SARS PLP yeast	FMDV antiviral	HCMV antiviral	MARV entry inh	LASV entry inh	HCV inh
CCOc1nc(-c2ccc(C)cc2)ccc1-c1noc(COC)n1	0%	-4%	30	-4%	2%	10µM*
COc1ccc(NC(=O)c2c(NC(=O)c3ccc(Br)cc3)sc3c2CCCC3)cc1	.	?	-63*	.	2%[46.1 µM]	.
O=C(Oc1cccc(/C=N/Nc2nc(N3CCOCC3)nc(N3CCOCC3)n2)c1)c1ccco1	-19%	?	125	?	0%	1.1µM*
CCOC(=O)c1ccc(CN2C(=O)C(n3cccc3)c3ccccc32)o1 (stereo unspecified)	.	.	11	.	.	.
O=C(NCCc1ccccc1)C(c1cccs1)N(C(=O)CCl)c1ccc(Cl)cc1 (stereo unspecified)	-75%	35µM*	-100*	?	18µM*	?
CCOc1ccc(CN2CCc3nc(N4CCN(c5ncccn5)CC4)ncc3C2)cc1OC	.	?	?	.	-29%[46.1 µM]	.
O=C(CSc1nnc(C2CC2)n1CC1CCCO1)Nc1ccccc1Cl (stereo unspecified)	-2%	7%	13	-8%[46.1 µM]	-2%	22%
CN1c2ccccc2C2(C)CCCC3=Cc4cccc([N+](=O)[O-])c4OC312 (stereo unspecified)	2%	?	?	-2%	7%	7%
CNCC[C@H](Oc1ccccc1OC)c1ccccc1	.	-20%	.	18µM*	.	.
CC1CCc2nc(NC(=O)C3COc4ccccc4O3)sc2C1 (stereo unspecified)	-36%	16µM*	-76*	.	.	?
Fc1ccccc1-c1nc(NCc2ccco2)c2ccccc2n1	-5%	-29%	-81*	-25%[46.1 µM]	-20%	-25%
COCCN(C(=O)CSc1nnc(-c2ccccc2OC)o1)c1c(N)n(CC(C)C)c(=O)[nH]c1=O	-3%	-11%	13	5%	0%	13%
S=C(Nc1cccc2ccccc12)NN1CCOCC1	2%	1%	57	1%	1%	13%
N#C/C(=C(/O)COC(=O)COc1cccc(Br)c1)c1nc2ccccc2[nH]1	0%	-28%	-78*	.	.	1%
CCOC(=O)c1ccc(NC(=O)C2(c3ccc(OC)cc3)CCCC2)cc1	1%	?	-30	?	11µM*	-15%
CNc1oc(-c2ccc(C)cc2)nc1P(=O)(c1ccccc1)c1ccccc1	-2%	-18%	-11	?	21µM*	?
Cc1ccc(NC(=S)Nc2ccc(OC(F)F)c(Cl)c2)cc1F	-12%	-10%	?	-29%[46.1 µM]	-5%	13µM*
CN(C(=O)COC(=O)CCc1c[nH]c2ccccc12)C(c1ccccc1)c1ccccc1	16%	?	14	?	?	13%
COc1ccc(N2C(=O)/C(=C/c3ccc([N+](=O)[O-])cc3)C=C2c2ccccc2)cc1	2%	.	-101*	-17%	?	?
CN(C)CCCC1(c2ccc(F)cc2)OCc2cc(C#N)ccc21 (stereo unspecified)	-6%	-16%	0	16µM*!	?	?
CC(=O)Nc1ccc(NC(=O)Cc2ccc(-c3ccccc3)cc2)cc1	4%	-3%	-29	.	.	7%
